Assay outcomes: PubChem, several laboratories
A selection: hits, their analogues and other compounds. The true share with any hit is near 4.3%.
TRPM1 prom inh: inhibitors of MITF-dependent TRPM1 promoter reporter, primary screen, cell-based, SK-MEL-5, single point, luciferase | SK-MEL-5 TRPM1 promoter luciferase, 24 h | inhibition, % at 12.5 µM | actives 0.83% (n = 330,000) | AID 488899, 2010;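 active = mean inhibition across replicates of 60% or more, whatever share of single replicates reaches that level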
KKLEB tox: cytotoxicity in KKLEB CF airway cells, primary screen, cytotoxicity control for CF NF-kB inhibitor project, cell-based, uHTS, fluorescence assay plates. activity change (cytotoxicity), % at 5 µM. actives 0.36% (n = 360,000). KKLEB CF airway cells viability, ATPlite luminescence, overnight; active compounds read low; cells stimulated with P. aeruginosa culture filtrate. AID 602141, 2011;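 active = corrected activity change at or below -50% at 5 µM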
CF NFkB block: inhibitors of PAF-induced NF-kB signaling, primary screen, cell-based, GFP fluorescence, uHTS; inhibition, % at 5 µM; actives 0.86% (n = 360,000); KKLEB NF-kB-GFP reporter, GFP fluorescence overnight;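 active = at least 50% inhibition at 5 µM, scaled per plate between neutral and stimulator controls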;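 also: PAF is a Pseudomonas aeruginosa culture filtrate used as stimulus; plate controls were PAF-stimulated DMSO wells for no effect and unstimulated DMSO wells for full effect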
HIF-2a block: HIF-2a reporter inhibitors, primary screen, luminescence, 786-0 RCC cells | actives 0.72% (n = 360,000) | 786-0 RCC cells HIF-2a reporter, luciferase luminescence, overnight | inhibition, % at 18.8 µM | AID 624352, 2012;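 active = inhibition of the luminescence signal of 40% or more relative to plate controls, in a single-dose primary screen at 18.75 µM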
Peg3 promoter: Peg3 promoter-driven luciferase inhibitors, primary screen, cell-based, HeLa, luciferase luminescence. HeLa PEG-Prom luciferase reporter, overnight. inhibition, % at 20 µM. actives 1.7% (n = 360,000). AID 588405, 2011;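 active = inhibition of at least 50% at 20 µM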
CHOP inhibitor: inhibitors of CHOP promoter induction, primary screen, cell-based, unfolded protein response, luciferase reporter | CHO-K1 CHOP-promoter luciferase, tunicamycin-induced, 15-18 h | inhibition, % at 10 µM | actives 3.8% (n = 220,000) | AID 2732, 2010;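 active = compounds that reduced the stress-induced luciferase reporter signal by more than about 70% of percent inhibition, limit read from the data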;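 also: 0% = tunicamycin plus vehicle and 100% = wells without tunicamycin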
Starred values were filed as active, the others as inactive; x = no result given.

SMILES	TRPM1 prom inh	KKLEB tox	CF NFkB block	HIF-2a block	Peg3 promoter	CHOP inhibitor
CCN(C(=O)COC(=O)c1cn(C)c2ccccc12)c1ccc(F)cc1	3.6	-8.2	-18.0	-0.1	48.9	x
CSc1ccc(C(=O)C2CCCN(Cc3cc4ccccc4[nH]3)C2)cc1 (stereo unspecified)	21.1	-7.5	13.3	11.1	19.7	70.2*
COC(=O)C1=C(c2ccc(OC(F)(F)F)cc2)C[C@@H]2CC[C@H]1N2C(=O)N1CCC(O)CC1	x	-18.1	-2.5	8.1	-6.3	x
C[C@@H]1O[C@H](C[N+](C)(C)C)CS1	x	x	x	x	x	-9.1
CC(C)CNC(=O)c1c(N)n(Cc2ccc3c(c2)OCO3)c2nc3ccccc3nc12	-3.7	-18.5	17.1	7.4	32.1	85.4*
Cc1c(C=C2C(=O)NC(=O)NC2=O)c(=O)n(-c2ccccc2)n1C	8.8	-14.0	8.7	9.3	-10.6	8.3
Cc1cc(C=C2C(=O)NC(=O)NC2=O)c(C)n1-c1cccnc1	-8.2	8.2	14.4	11.3	2.9	2.9
C/C(=C\c1ccc(N(C)C)cc1)[N+](=O)[O-]	79.6*	-33.1	-5.0	93.3*	101.4*	-10.1
COCCNC(=O)c1c(N)n(CCC(C)C)c2nc3ccccc3nc12	7.8	13.6	-23.3	8.7	27.7	67.7
Cn1c(O)c(C=Nc2ccc(F)cc2)c(=O)[nH]c1=O	8.7	13.4	-11.4	7.0	74.1*	x
CCCCCCCSc1cc(OC)c(CCN(C)C)cc1OC	-2.8	-5.1	4.8	5.6	103.5*	22.0
O=C(O)Cn1cc(/C=C2\C(=O)NC(=O)N(c3ccc(Cl)cc3)C2=O)c2ccccc21	0.7	-7.2	-2.7	22.0	10.2	x
CC(C)[C@]12O[C@H]1[C@@H]1O[C@]13[C@]1(O[C@H]1C[C@H]1C4=C(CC[C@@]13C)C(=O)OC4)[C@@H]2O	x	x	x	x	x	103.2*
COc1ccccc1NC1(C#N)CCCCC1	6.7	7.9	2.9	5.3	1.2	5.8
COc1cc2c(cc1OC)C13CCN4CC5=CCOC6CC(=O)N2C1C6C5C3C4 (stereo unspecified) (tested in a mixture with another compound)	1.6	-6.5	4.2	11.6	5.4	x
CNC(=O)Nc1ccc(C(=O)N/N=C\C23CC[C@@H](O)CC2(O)CC[C@@H]2[C@@H]3CCC3(C)C(C4=CC(=O)OC4)CCC23O)cc1 (stereo partly specified)	1.4	21.2	-4.7	7.3	8.2	7.0
C/C(=N\N=C(N)N)c1ccccc1	16.6	-5.0	5.5	13.1	6.6	2.1
C[C@H]1C/C=C/[C@H]2[C@H](O)[C@H](C)[C@@](C)(O)[C@H]3[C@H](Cc4ccccc4)NC(=O)[C@]32[C@H](O)/C=C/[C@](C)(O)C1	x	-17.0	-8.4	-0.7	15.1	x
CCc1ccc(N2C(=O)NC(=O)/C(=C\c3cccn3CCOc3ccc(C(C)C)cc3)C2=O)cc1	-9.6	7.0	-46.3	-37.6	-102.7	87.2*
O=C(Oc1c(Cl)cc(Cl)c2ccccc12)N1CCCCC1	-4.7	-5.6	9.1	-94.5	-38.1	76.9*
C=C1C(=O)O[C@H]2[C@H]1[C@H](OC(=O)CC(=O)O[C@@H]1C[C@@H](C)[C@@H]3C=CC(=O)[C@@]3(C)[C@H]3OC(=O)C(=C)[C@H]13)C[C@@H](C)[C@H]1C=CC(=O)[C@]12C	10.3	-8.0	46.6	-3.0	22.4	-40.3
CCN1/C(=C/C=C/C2=[N+](CC)c3ccccc3C2(C)C)C(C)(C)c2ccccc21	x	-42.5	-84.8	39.3*	96.4*	x
CCOC(=O)C1(c2ccccc2)CCN(CCC(=O)Nc2cccc(Br)c2)CC1	18.6	2.4	-0.4	9.5	59.0*	x
CCOC(=O)[C@]12Cc3cc(Cl)ccc3[C@H]1N(C1CCCCC1)C(=O)c1cc(OC)ccc12	x	x	x	89.0*	x	x
Clc1ccc(COC(Cn2ccnc2)c2ccc(Cl)cc2Cl)cc1 (stereo unspecified)	13.8	-13.9	29.3	15.1	9.4	45.4
SMILES	TRPM1 prom inh	KKLEB tox	CF NFkB block	HIF-2a block	Peg3 promoter	CHOP inhibitor
C[n+]1c(-c2ccccc2)cc(CCCCc2cc(-c3ccccc3)[n+](C)c(-c3ccccc3)c2)cc1-c1ccccc1	39.9	8.6	16.0	-4.3	42.1	6.9
CN(C)c1nc(OCCNC(=O)COc2ccc(Cl)cc2Cl)nc(N2CCCCC2)n1	4.6	3.0	5.4	7.7	25.5	94.2*
C=C(C=O)CC1CC(O)[C@]2(C)OC3C[C@@H]4OC5C[C@]6(C)O[C@]7(C)CCC8OC9C[C@]%10(C)OC(/C(C)=C\CO)C(O)CC%10OC9CC(C)C8OC7CC6O[C@]5(C)C/C=C\C4OC3CC2O1 (stereo partly specified)	-9.8	4.4	13.2	11.4	-4.1	x
CCCC(C)C1(CC)C(=O)NC(=O)N=C1N (stereo unspecified)	5.2	13.9	-5.6	19.4	1.4	-10.5
Cc1sc2c(c1C)C(c1ccc(C(C)(C)C)cc1)=NCC(=O)N2CC(=O)Nc1nccs1	4.0	7.3	5.2	16.3	10.6	83.5*
CCOC(=O)c1c(-n2c(C)cc(/C=C3\C(=O)NC(=O)N(C)C3=O)c2C)sc2c1CCCC2	2.9	5.5	14.2	32.1	27.7	76.9*
CCCn1c(=O)c2[nH]c(C3CCCC3)nc2n(CCCOC(=O)c2ccc(S(=O)(=O)F)cc2)c1=O	x	x	x	x	x	0.3
CN1CCN2c3ccc(N)cc3CC3(C(=O)NC(=O)NC3=O)C2C1 (stereo unspecified)	x	8.6	-14.3	15.4	-4.1	3.3
CC(=O)OC1CCC2(/C=N/O)C(=CCC3C4CCC(=O)C4(C)CCC32)C1 (stereo unspecified)	4.1	5.1	-14.4	14.5	0.9	x
CC1CCN(C(CC(=O)c2ccccc2)C(=O)c2ccccc2)CC1 (stereo unspecified)	3.1	-14.2	39.9	-143.1	104.7*	x
O=C(CN1CC=C(c2ccccc2)CC1)NC(=O)NCc1ccco1	3.9	0.2	-9.5	14.0	9.3	76.0*
Cc1ccc2n1Cc1cnnn1-c1ccccc1-2	x	1.9	-15.5	-4.0	6.0	x
NC(Cc1ccc(N(CCCl)CCCl)cc1)C(=O)O (stereo unspecified)	x	x	x	x	x	-7.6
C=C1C(C)C2C(Cc3ccccc3)NC(=O)C23C(OC(C)=O)C=CC(C)(O)CC(C)CC=CC3C1O (stereo unspecified)	-1.4	-66.9*	53.3*	9.9	-15.6	x
CCCCNC(=O)c1c(N)n(CCCOC)c2nc3ccccc3nc12	2.0	0.5	-12.6	15.1	13.5	93.1*
CCCOc1ccccc1OCC(=O)N1CCN(CC(=O)N2CCOCC2)CC1	x	0.2	1.6	12.7	2.3	x
CCOP(=O)(OCC)C(NC(=O)CC(C)C)C(Cl)(Cl)Cl (stereo unspecified)	9.4	-7.5	2.3	17.6	5.8	70.7*
